# The list is not random: actives were taken first. Their share in the collection is about 1.2%.
# mIDH1 inhibitor = blocks human mutant IDH1 R132H enzyme; actives 0.093% (n = 390,000); IDH1-R132H enzyme, NADPH consumption, diaphorase/resazurin fluorescence; AID 602179; O75874; Potency, µM (highest dose often 76.6 µM), inactives show top-dose activity change, negative = inhibition, most hits filed as inhibitors; note: nearly all actives have a fitted effect of over 65% in size
# Target sequence (O75874 whole entry R132H, stated change not applied): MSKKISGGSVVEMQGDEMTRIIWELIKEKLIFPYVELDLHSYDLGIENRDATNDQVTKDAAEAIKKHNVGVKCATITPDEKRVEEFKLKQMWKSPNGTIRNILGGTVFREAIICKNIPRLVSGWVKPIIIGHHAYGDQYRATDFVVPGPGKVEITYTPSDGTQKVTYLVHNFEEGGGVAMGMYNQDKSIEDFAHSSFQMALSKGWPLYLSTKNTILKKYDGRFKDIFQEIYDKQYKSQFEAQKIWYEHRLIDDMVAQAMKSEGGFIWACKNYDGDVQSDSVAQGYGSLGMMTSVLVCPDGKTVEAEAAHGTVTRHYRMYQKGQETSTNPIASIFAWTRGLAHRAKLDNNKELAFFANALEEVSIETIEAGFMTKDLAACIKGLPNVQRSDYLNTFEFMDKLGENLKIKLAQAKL
#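 IDH1-R132H (0.5 ug/mL) preincubated 30 min with compound, then NADPH (0.016 mM) and alpha-KG (2 mM) added; 80 min at RT, pH 7.5. Remaining NADPH coupled via diaphorase/resazurin to fluorescence (540/590 nm); concentration-response curves normalized to no-enzyme control.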
# TrxR1 substrate = substrates of rat thioredoxin reductase 1 | Potency, µM (doses to about 114 µM), inactives show at the top dose activity change, negative = substrate turnover | AID 588456 | actives 0.01% (n = 390,000) | purified TrxR1 substrate turnover, NADPH consumption readout | O89049; note: nearly all actives have a fitted effect of over 50% in size
#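 Rat TrxR1, dispensed at 90 nM, was prereduced with 400 uM NADPH (final) for 5 min at ~22 deg C, then incubated with compound 15 min before 400 uM selenite. A first-read NADPH fluorescence drop versus no-compound background flagged substrates.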
# GLS inhibitor = glutaminase GLS (human) inhibition. O94925. GLS enzymatic activity, qHTS titration. Potency, µM (titrated, usually from 45.5 µM), inactives show at the highest dose activity change, negative = inhibition, usual class: inhibitors. actives 0.21% (n = 410,000)
#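 Two-point fluorescence kinetic (t0, 30 min RT) for hKGA; glutamate detected via glutamate oxidase–HRP–Amplex Red. Substrate: 1 mM L-glutamine solution; buffer 45 mM KH2PO4, pH 8.2.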
# rTrxR1 inhibitor = blocks rat thioredoxin reductase 1 | recombinant rTrxR1, NADPH fluorescence consumption, selenite substrate | Potency, µM (doses to about 114 µM), for the others: at the top dose activity change, negative = inhibition, hits mostly inhibitors | actives 1% (n = 390,000) | AID 588453; note: nearly all actives have a fitted effect of over 65% in size
#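 Rat TrxR1 (90 nM in the dispensed reagent) was pre-reduced with 400 uM NADPH for 5 min at room temperature, then incubated with compound for 15 min. After 400 uM selenite was added, NADPH fluorescence (Ex 340/Em 450 nm) was followed for 8 min.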
# The depositor's hits bear a star; ? = inconclusive; . = not tested or not shown; [ ] = another dose, or the depositor's remark. Calls come from the whole dose curve; as a rule, active = well fitted curve in the direction sought with a large enough effect; inconclusive = small, poorly fitted or top-dose-only effect, or another doubt; inactive = no such curve, though single readings can be large; an effect the other way counts as inactive or inconclusive. % is set by controls: 0 for no effect and ±100 for the full control effect; potency is the fitted concentration of half-maximal effect.
SMILES,mIDH1 inhibitor,TrxR1 substrate,GLS inhibitor,rTrxR1 inhibitor
Cn1nnnc1SCCNCc1cc(Br)ccc1OCc1ccccc1Cl,0.0%,-5.1%[11.4 µM],9.8%,12.5%
Cc1c(CCOC(=O)c2cc([N+](=O)[O-])cc([N+](=O)[O-])c2)sc[n+]1CC(=O)c1ccccc1,-5.6%,1.0%,9.7%,79.4µM*
O=C(/C=C/c1ccco1)NCC(=O)N/N=C/c1ccc([N+](=O)[O-])cc1,-3.5%,-9.6%,?,44.7µM*
CC(C)(C)n1ncc2c(=O)n(Cc3ccccc3C(F)(F)F)cnc21,.,-2.6%,.,3.0%
C[C@@H]1O[C@@]2(CS1)CN1CCC2CC1,.,.,0.2%,.
Cc1cccc(C)c1NC(=O)CSc1nnc(-c2ccco2)c(-c2ccco2)n1,1.0%,3.8%,142.2%,3.16µM*
Cc1ccc(N2C(=O)CS(=O)(=O)CC2=O)cc1,9.0%,7.9%[57.1 µM],0.4%,4.47µM*
Cc1ccc2nc(SCC(=O)N3CCN(C(=O)c4ccco4)CC3)[nH]c2c1,4.1%,-5.3%,-6.7%,?
Cc1cc(=O)c2c(o1)C(=O)c1occc1C2=O,14.7%,-10.9%,3.2%,31.6µM*
COC(=O)CCC(=O)OC1(C)C(=O)C2=CN(Cc3ccc4c(c3)OCO4)C(c3ccc(OC)cc3)=CC2=C(Br)C1=O (stereo not drawn),21.4%,-10.6%,0.2%,-10.1%
Cc1cc2c(cc3c(SCc4cccc(F)c4)nnc(C)n32)o1,.,-2.1%,-14.5%,10.8%
Cc1ccc(C2C=C(c3ccccc3)Nc3ncnn32)cc1 (stereo not drawn),-3.4%,21.8%,10.0%,44.7µM*
C[C@@H]1CN([C@@H](C)CO)C(=O)CCCn2cc(nn2)CO[C@H]1CN(C)C(=O)c1cc(-c2ccccc2)on1,0.0%,.,-4.2%,.
CCOc1ccc(C(C)=O)cc1N1C(=O)C2C3C=CC(C3)C2C1=O (stereo not drawn),-1.3%,9.0%[57.1 µM],-17.7%,-5.5%
CCc1ccc(NCc2cc3cc4c(cc3n(CC(=O)Nc3ccc(Cl)cc3)c2=O)OCO4)cc1,5.7%,11.9%,12.6µM*,7.7%
CCc1ccc2c(c1)-c1ccccc1S(=O)(=O)N2CC(=O)N1CCC(C)CC1,-10.3%,23.9%,-7.2%,34.0%
O=C(O)c1ccc(NS(=O)(=O)c2cc(Cl)ccc2Cl)cc1,2.2%,-4.3%,5.8%,-6.0%
COc1ccc(N2C(=O)CC(Sc3ncn[nH]3)C2=O)c(OC)c1 (stereo not drawn),10.5%,9.0%[57.1 µM],30.9%,0.501µM*
CC(C)(C)OC1NS(=O)(=O)OCC1NCOC(Cl)(Cl)Cl (stereo not drawn),-14.0%,5.4%,-1.7%,1.78µM*
CSCCC(NC(=O)[C@H](Cc1c[nH]c2ccccc12)NC(=O)CNC(=O)[C@H](CCSC)NC(=O)[C@H](Cc1ccc(OS(=O)(=O)O)cc1)NC(=O)[C@@H](N)CC(=O)O)C(=O)N[C@@H](CC(=O)O)C(=O)N[C@@H](Cc1ccccc1)C(N)=O (stereo partly drawn),.,.,-20.4%,.
COC(=O)c1c(N2C(=O)CC(Sc3ccccc3C(=O)O)C2=O)sc(C)c1C (stereo not drawn),0.2%,5.7%[57.1 µM],3.3%,?
COc1cc2c(cc1OC)C(c1ccccc1)N(C(=O)CCl)CC2 (stereo not drawn),1.4%,3.2%,1.3%,4.47µM*
CCOC(Cn1c(SCc2cc(C(C)=O)ccc2OC)nc2ccccc2c1=O)OCC,-1.4%,-2.8%,8.2%,9.5%
CCN(CC)c1ccc(/C=C/c2ccccn2)cc1,.,-29.5%,.,?
CCOc1ccc(-c2nc3c(C#N)c[nH]n3c2NC2CCCC2)cc1,-23.2%,0.3%,14.1µM*,15.5%
SMILES,mIDH1 inhibitor,TrxR1 substrate,GLS inhibitor,rTrxR1 inhibitor
COC(=O)c1ccc(C2C(C#N)=C(N)Oc3cc(N)ccc32)cc1 (stereo not drawn),7.6%,-1.8%,8.3%,1.2%
O=[N+]([O-])c1c(NCCCO)cc(Sc2ccc(Cl)cc2)c2nonc12,-0.8%,-5.1%,4.9%,2.82µM*
COc1cc(C2(c3ccc(O)c(OC)c3)C(=O)Nc3c(C)cc(Br)cc32)ccc1O,?,8.3%,2.51µM*,5.1%[57.1 µM]
O=C(NCC1CCN(Cc2ccccc2)CC1)[C@H]1O[C@@H](n2ccc(=O)[nH]c2=O)[C@H](O)[C@@H]1O,.,.,1.8%,.
COc1cccc(-c2nc(CS(=O)(=O)CC(=O)NC3CCCC3)c(C)o2)c1,-9.3%,-0.8%,-11.5%,-8.1%
O=C(/C=C/c1ccco1)NCC(=O)N/N=C/c1ccc(Cl)cc1,-15.9%,0.7%,12.7%,-21.2%
Cc1ccccc1NC(=O)CSc1nnc(-c2ccco2)c(-c2ccco2)n1,-5.9%,-0.2%,-26.6%,2.51µM*
CN(C)c1ccc(/C=C/c2ccnc3ccc(-c4ccccc4)cc23)cc1,.,-10.1%,.,-0.7%
COc1ccc(C2=CC3=C(Br)C(=O)C(C)(OC(=O)C4CCCC4)C(=O)C3=CO2)cc1 (stereo not drawn),-13.2%,3.8%,0.6%,?
Cc1ccc(C(=O)NNC(=S)NC(=O)COc2ccccc2)cc1,4.4%,6.2%,9.9%,39.8µM*
CCCNC(=O)c1nnsc1S(=O)(=O)c1ccc(Cl)cc1,-1.1%,2.7%[57.1 µM],?,?
O=C1NN(c2cccc(Br)c2)C(=O)/C1=C\c1ccccc1,-0.8%,?,-25.0%,11.2µM*
CS(=O)(=O)Nc1cccc(-c2cn3c(n2)SCC3)c1,-10.3%,-11.7%,15.0%,31.6µM*
O=C(NCc1ccccc1)c1cccn1-c1nnc(N2CCCC2)s1,10.3%,3.1%[57.1 µM],4.7%,15.4%[57.1 µM]
CCCCCOC(=O)CSc1nc2sc3c(c2c(=O)n1Cc1ccccc1)CC(C)(CC)OC3 (stereo not drawn),-5.6%,3.5%,-0.2%,6.5%
CC/C=C\C/C=C\C/C=C\C/C=C\C/C=C\CCCC(=O)O,.,.,31.6µM*,.
CSc1ccc(CCNC(=O)c2ccc(-n3c(C)cc4c3CCCC4)cc2)cc1,4.9%,-2.5%,10.9%,-18.4%
CCS(=O)(=O)N1CCc2cc(C(=O)Nc3ccc(OC)cc3OC)ccc21,2.6%,4.0%,2.1%,16.3%
O=C1C(Cl)=C(Nc2ccc(O)cc2)C(=O)c2ccccc21,0.4%,-0.2%,1.26µM*,?
CN1CCN(S(=O)(=O)c2ccc(N3CCN(c4ccc(O)cc4)CC3)c([N+](=O)[O-])c2)CC1,21.0%,-12.0%,8.91µM*,?
CCCOc1ccccc1NC(=O)/C=C/C(N)=O,1.4%,7.7%,3.3%,12.6µM*
Cc1cc(NC(=S)Nc2cccnc2)ccc1Br,-4.1%,2.6%,11.7%,?
Nc1ccc(N)c(C(=O)O)c1,15.3%,21.1%,5.62µM*,?
Cc1ccccc1CS(=O)(=O)c1nnc([C@H](CC(C)C)NC(=O)OC(C)(C)C)o1,0.2%,9.5%,-0.6%,3.98µM*
Cc1c(NS(C)(=O)=O)cccc1-c1nc2ccccc2s1,7.9%,-6.8%,3.1%,-4.4%
CS(=O)(=O)c1cc([N+](=O)[O-])c(Sc2nc3ccccc3[nH]2)c([N+](=O)[O-])c1,0.7%,-7.1%,-3.7%,1.26µM*
CCOC(=O)N(C(=O)c1ccccc1)c1ccccc1,.,1.5%,.,10.1%

# From PubChem BioAssay
